The text below walks through data of PubChem BioAssay (NCI).

About 79,000 compounds went through this panel and 15% of them were active in at least one assay; those are over-represented in the sample as a whole. Unmarked numbers belong to inactive results. Active and inactive are the calls of the source. Cut-off read from the data, not from the text of the source: active = growth inhibition above about 70%; inactive = the rest.

A short description of assay [1]: NCI Yeast Anticancer Drug Screen. Data for the rad50 strain (AID 155).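 Note: 0% = growth of vehicle-only cultures of the same strain.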 Particulars: S. cerevisiae rad50 strain growth inhibition; at 50.0 µM; stronger effect = higher value. Put shortly: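 A DNA repair-deficient yeast mutant serves as the test organism; compound-induced growth inhibition is calculated against vehicle-treated cells.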
The nature of assay [2]: NCI Yeast Anticancer Drug Screen. Data for the mec2-1 strain (AID 157). Particulars: S. cerevisiae mec2-1 strain, at 50.0 µM, stronger effect = higher value. The essentials:
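Growth inhibition is read against vehicle-treated controls after compound exposure of the mec2-1 yeast strain, which is defective in DNA damage repair or cell cycle control.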

A short description of assay [3]: NCI Yeast Anticancer Drug Screen. Data for the sgs1 mgt1 strain (AID 161).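 Note: 0% = growth of cultures given vehicle only.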 Particulars: S. cerevisiae sgs1 mgt1 strain, at 50.0 µM, stronger effect = higher value. The essentials:
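Growth of a repair-deficient yeast mutant was monitored after compound treatment and expressed as inhibition relative to vehicle-treated cultures.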

Assay [4] in a line: NCI Yeast Anticancer Drug Screen. Data for the cln2 rad14 strain (AID 165).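 Note: 0% = growth equal to vehicle treated cultures.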 Particulars: S. cerevisiae cln2 rad14 strain, at 50.0 µM, stronger effect = higher value. The essentials: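 Growth inhibition, relative to vehicle-treated controls, is the read-out. The test organism is a yeast strain with defined genetic alterations, cln2 rad14.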
Assay [5] is described as follows: NCI Yeast Anticancer Drug Screen. Data for the bub3 strain (AID 167). Particulars: S. cerevisiae bub3 mutant strain, at 50.0 µM, stronger effect = higher value. Put shortly:
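Inhibition values come from growth of compound-treated mutant yeast normalised to vehicle-treated controls.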

Assay [6] in a line: NCI Yeast Anticancer Drug Screen. Data for the mlh1 rad18 strain (AID 175). Particulars: S. cerevisiae mlh1 rad18 strain growth inhibition; at 50.0 µM; stronger effect = higher value. Put shortly: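 Cells of a genetically altered yeast strain, deficient in DNA damage repair, were treated with compound. Their growth was then compared with that of vehicle-treated cultures to give inhibition.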

`CCN(CC)CC1CCCCCCCCCCC1=O` (configuration not stated): the growth inhibition in assay [1] was -30.3%; in assay [2], -17.9%; in assay [3], -32.7%; in assay [4] it was 17.4%; in assay [5], -44%; in assay [6], -28.9%.

`NC(=O)NC(=O)CC1NC(=O)NC1=O` (configuration not stated): the growth inhibition was 9.25% in assay [1]; 12% in assay [2]; 18.1% in assay [3]; 12.1% in assay [4]; -4.1% in assay [5]; -16.4% in assay [6].

For the compound `O=C(O)c1cc(Br)sc1Br`, the growth inhibition in assay [1] is 8.75%; in assay [2] it was -12.4%; in assay [3] it was -8.8%; in assay [4], 0.7%; in assay [5], -9.6%; in assay [6], -15.1%.

For the compound `CCOC(=O)c1c(C)[nH]c(C)c1/C=C/C(=O)O`, the growth inhibition is 0.95% in assay [1]; -5.1% in assay [2]; -0.9% in assay [3]; 1.45% in assay [4]; 2.35% in assay [5]; -0.8% in assay [6].

As to `CC(=O)N(C1CCCCC1)C1CCCCC1`, the growth inhibition in assay [1] is 30.2%; in assay [2] it was 20.6%; in assay [3], 13.4%; in assay [4], -2.05%; in assay [5], -2.2%; in assay [6], 45%.

For the compound `O=C1C(=O)c2ccc3c(c2-c2cc4c(cc21)OCO4)OCO3`, the growth inhibition in assay [1] is -5.55%; in assay [2] it was -17.1%; in assay [3], -14.9%; in assay [4], -5.55%; in assay [5], -27.5%; in assay [6], 18%.

For `O=C(Nc1ccccc1Cl)Oc1ccc(Cl)cc1Cl`, the growth inhibition in assay [1] was 3.5%; in assay [2], 20.1%; in assay [3], 7.4%; in assay [4] it was -15.1%; in assay [5], -6.05%; in assay [6], -9.45%.

In the case of `Fc1nc(F)nc(-c2c3ccccc3c3n2CCS3)n1`, the growth inhibition is 1.65% in assay [1]; 14.1% in assay [2]; 9.1% in assay [3]; 15.3% in assay [4]; 4.7% in assay [5]; 7.2% in assay [6].

Turning to `CCNC(=O)NS(=O)(=O)c1ccc(Sc2ccc(Cl)cc2)nc1`, the growth inhibition is -5.8% in assay [1]; -2.95% in assay [2]; -7.5% in assay [3]; -5.7% in assay [4]; -0.55% in assay [5]; -0.4% in assay [6].

For `CC1(c2ccccc2)OCCCO1`, the growth inhibition is -11.3% in assay [1]; -7.15% in assay [2]; -10.8% in assay [3]; 0.65% in assay [4]; -2.5% in assay [5]; -0.8% in assay [6].

Consider `CCOC(=O)/C(=C(/N)C1OC(COC(c2ccccc2)(c2ccccc2)c2ccccc2)C2OC(C)(C)OC12)C1CC(=O)N(C)C1=O` (configuration not stated), for which the growth inhibition was -4.35% in assay [1]; 16.1% in assay [2]; 12.7% in assay [3]; -27.8% in assay [4]; -7.35% in assay [5]; 41.5% in assay [6].

With `CC1(C)C=C(C(=O)O)C(C)(C)N1O`, the growth inhibition is -8.95% in assay [1]; -25.8% in assay [2]; 5.65% in assay [3]; 6.9% in assay [4]; 14.3% in assay [5]; 2.25% in assay [6].

As to `Cc1cc(Cl)cc(C)c1O`, the growth inhibition was 39.8% in assay [1]; -10.3% in assay [2]; 6.15% in assay [3]; 0.95% in assay [4]; 14.9% in assay [5]; 11.8% in assay [6].

`Clc1ccc(CCc2ccncn2)c(Cl)c1`: the growth inhibition in assay [1] was 17.5%; in assay [2], 16.1%; in assay [3], 5.7%; in assay [4], 17.7%; in assay [5] it was 14.7%; in assay [6] it was 51.6%.

As to `CC1CC(C)c2ccccc21` (configuration not stated), the growth inhibition in assay [1] was 42.3%; in assay [2], 27.4%; in assay [3], 17.8%; in assay [4] it was 39.3%; in assay [5], 0.3%; in assay [6], 2.4%.

Consider `CC1(C)C(=NNc2ccccc2)C(C)(C)C1=NNc1ccccc1`, for which the growth inhibition in assay [1] is 14.8%; in assay [2] it was 63%; in assay [3], 15.5%; in assay [4], 79.9% (active); in assay [5], 96.2% (active); in assay [6], 33%.

Take `Cc1cccc(C)c1N=Nc1ccc(O)c(CN(C)C)c1`: the growth inhibition is -6.2% in assay [1]; -14.7% in assay [2]; -12.1% in assay [3]; -3.6% in assay [4]; 22.6% in assay [5]; -8.85% in assay [6].

Regarding `O=C(COc1cc(Cl)c(Cl)cc1Cl)Nc1ccccc1Br`, the growth inhibition in assay [1] is 2.5%; in assay [2], -6.9%; in assay [3], 0.1%; in assay [4], -15.9%; in assay [5] it was 2.2%; in assay [6], -8.85%.

On to `CN(C1c2ccccc2Oc2ccccc21)S(=O)(=O)c1ccc([N+](=O)[O-])cc1`, for which the growth inhibition in assay [1] is 9.9%; in assay [2] it was -2.7%; in assay [3] it was 6%; in assay [4], 21.8%; in assay [5], 3.35%; in assay [6], 40.1%.

With `O=C1O/C(=C/c2ccc(O)cc2)c2ccccc21`, the growth inhibition in assay [1] is 0.9%; in assay [2] it was -26.9%; in assay [3], -4.1%; in assay [4], -15.1%; in assay [5], 6.9%; in assay [6] it was -11.4%.

For the compound `CNC(=S)Nc1cccc(C)c1`, the growth inhibition in assay [1] was -3.1%; in assay [2], 2.65%; in assay [3], 4.55%; in assay [4], -8.55%; in assay [5], -10.4%; in assay [6], 4.05%.

As to `CCCCCSC1CCCC1`, the growth inhibition in assay [1] is 35%; in assay [2], -10%; in assay [3], 7.65%; in assay [4] it was -2.2%; in assay [5], 9.5%; in assay [6], 28.7%.

Consider `O=C1CSC(C(N=Nc2ccc(Cl)cc2)c2nc3ccccc3[nH]2)=N1` (configuration not stated), for which the growth inhibition was -50.6% in assay [1]; -26.3% in assay [2]; -43.1% in assay [3]; -18.1% in assay [4]; -42.6% in assay [5]; -46.7% in assay [6].

As for `Cc1nc2ccccc2c(=O)n1C`, the growth inhibition in assay [1] was -7.5%; in assay [2], -17.9%; in assay [3] it was 10.7%; in assay [4], 2.35%; in assay [5] it was -5.4%; in assay [6], 3.95%.

For `Nc1ccc(N=Nc2c(S(=O)(=O)O)cc3cc(S(=O)(=O)O)cc(O)c3c2O)cc1`, the growth inhibition in assay [1] was -30.8%; in assay [2], -16.4%; in assay [3], -29.5%; in assay [4], -23.9%; in assay [5] it was 6.55%; in assay [6], 10.8%.

With `COc1ccc(C2CCCCCC2OC(=O)c2ccc([N+](=O)[O-])cc2)c(OC)c1OC` (configuration not stated), the growth inhibition in assay [1] was 16%; in assay [2] it was 11.5%; in assay [3], -2.45%; in assay [4], 42.9%; in assay [5] it was 2.6%; in assay [6] it was 1.7%.

With `CNC(=S)N(C)/N=C/c1ccccc1`, the growth inhibition was 10.3% in assay [1]; 2.4% in assay [2]; -3.75% in assay [3]; -28.9% in assay [4]; -7.15% in assay [5]; 3% in assay [6].

`CN(C)C1Cc2ccccc2C1OC(=O)c1ccccc1` (configuration not stated): the growth inhibition is 27% in assay [1]; 20.2% in assay [2]; 11% in assay [3]; 22.1% in assay [4]; 14.6% in assay [5]; 37.1% in assay [6].

Turning to `Cc1ccc(S(=O)(=O)OC2C3OC(C)(C)OC3OC2C2CSC(=S=O)S2)cc1` (configuration not stated), the growth inhibition was 31.6% in assay [1]; -0.6% in assay [2]; 21.8% in assay [3]; 22.2% in assay [4]; -3.15% in assay [5]; 12.7% in assay [6].

Take `Cc1cc(N)ccc1N=Nc1ccc(Sc2ccc(N=Nc3c(S(=O)(=O)O)cc4cc(S(=O)(=O)O)c(N=Nc5ccc([N+](=O)[O-])cc5)c(N)c4c3O)cc2)cc1`: the growth inhibition in assay [1] is -77%; in assay [2] it was -27.9%; in assay [3], -32.4%; in assay [4] it was -95.8%; in assay [5], -65.8%; in assay [6] it was -27.9%.

Consider `CC1CCC(Oc2nc3c(c(=O)n(C)c(=O)n3C)n2C)CC1` (configuration not stated), for which the growth inhibition is -4.75% in assay [1]; -2.85% in assay [2]; -14.8% in assay [3]; 2% in assay [4]; -8.7% in assay [5]; -12.5% in assay [6].

On to `CCCCC(O)c1ccc[n+]([O-])c1` (configuration not stated), for which the growth inhibition in assay [1] is 4.3%; in assay [2], -21%; in assay [3] it was 0.6%; in assay [4], 2.95%; in assay [5], -3.4%; in assay [6], 3.95%.

As for `CC(=O)NCCSC(=O)CCCCCCCCC(=O)SCCNC(C)=O`, the growth inhibition in assay [1] was 11.8%; in assay [2] it was -0.25%; in assay [3], 27.2%; in assay [4] it was 22.1%; in assay [5] it was 6.55%; in assay [6] it was 6.5%.

In the case of `CCCCCCCCCCCCCCCC(=O)N(CCCCCCCCCCC(=O)O)CC(O)C(O)C(OC1OC(CO)C(O)C(O)C1O)C(O)CO` (configuration not stated), the growth inhibition in assay [1] was -8.15%; in assay [2], -23.6%; in assay [3], 10.2%; in assay [4] it was -22.3%; in assay [5] it was 50.6%; in assay [6], -15.8%.

As to `c1ccc(CN2CCCCC(Sc3ccccc3)CC2)cc1` (configuration not stated), the growth inhibition is 90.2% (active) in assay [1]; 93.8% (active) in assay [2]; 92.2% (active) in assay [3]; 90.5% (active) in assay [4]; 89.7% (active) in assay [5]; 90.9% (active) in assay [6].

Regarding `CCOC(=O)c1cc(N)c(C(=O)OCC)cc1N`, the growth inhibition is 4.15% in assay [1]; -16.5% in assay [2]; -1.3% in assay [3]; 3.6% in assay [4]; 8.65% in assay [5]; 10.3% in assay [6].

Regarding `O=C(O)C1CC2(CCC1c1ccccc1)SCCS2` (configuration not stated), the growth inhibition in assay [1] was 6.7%; in assay [2], 1.15%; in assay [3] it was 12.1%; in assay [4], 13.6%; in assay [5], 6.5%; in assay [6], -9.85%.
